# Several values for one entry are separate records, joined by “and”; a condition that tells them apart may be missing. Equal entries are not always repeated. Inconclusive results are not listed. Where a call stands in place of a potency, no number is given. Activity calls are given as the source filed them. Unless noted, calls follow the shape of the dose curve; as a rule, active = well fitted curve in the direction sought with a large enough effect; inconclusive = small, poorly fitted or top-dose-only effect, or another doubt; inactive = no such curve, though single readings can be large; an effect the other way counts as inactive or inconclusive.
# Tests used:
# [1] = NCATS anti-infectives library activity on HEK293 viability as a counter-qHTS vs the C. elegans viability qHTS (AID 1745854);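 also: HEK293 cells exposed to compounds for 24 hr before the viability read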
# Method in brief: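 Cytotoxicity in human HEK293 cells is measured by ATP-dependent CellTiter-Glo luminescence following a 24 hr incubation with titrated library compounds at 37C. Top final concentration is 41.7 uM.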
# [2] = NCATS anti-infectives library activity on the primary C. elegans qHTS viability assay (AID 1745855; calls by dose curve)
# Method in brief: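 Viability is taken from GFP fluorescence of PE254-GFP-FLuc C. elegans imaged by laser cytometry over 7 days. Ten L1 worms per well grow at 21 °C on TOP10 E. coli capsules with titrated compound; levamisole marks toxicity.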
# [3] = Primary qHTS for inhibitors of nuclear receptor binding SET domain protein 2 (NSD2) in an isogenic RCH-ACV NSD2 p.E1099K mutant (9B) (AID 1645876); also: nearly all actives have a fitted effect of over 70% in size; also: potency is read from the fitted curve at half-maximal effect
# [4] = target: Metallo-beta-lactamase type 2 (Klebsiella pneumoniae) (UniProt C7C422); experiment: qHTS to identify inhibitors of the New Delhi Metallo-beta-lactamase (NDM): assay validation screen against the NCATS LOPAC Collection (AID 1794843)
# Sequence of Metallo-beta-lactamase type 2 (Klebsiella pneumoniae) (C7C422 whole entry, looked up): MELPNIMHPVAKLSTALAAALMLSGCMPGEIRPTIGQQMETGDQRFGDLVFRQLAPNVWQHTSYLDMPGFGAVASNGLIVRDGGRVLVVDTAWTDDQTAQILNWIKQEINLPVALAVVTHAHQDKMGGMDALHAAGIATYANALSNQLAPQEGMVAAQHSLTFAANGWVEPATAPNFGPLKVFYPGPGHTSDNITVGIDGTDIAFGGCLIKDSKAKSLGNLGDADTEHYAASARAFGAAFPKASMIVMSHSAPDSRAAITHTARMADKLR
# Method in brief: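 Absorbance at 485 nm from nitrocefin turnover (50 uM solution added), read at plateau, gives the read-out. Compounds in DMSO were incubated first with 2 nM final NDM-1 in pH 7.0 HEPES buffer containing 1 uM ZnSO4 and 0.01% Tween20.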
# [5] = Primary qHTS for inhibitors of nuclear receptor binding SET domain protein 2 (NSD2) in an RCH-ACV wild type WT cells (2C) (AID 1645877); also: nearly all actives have a fitted effect of over 70% in size; also: potency is read from the fitted curve at half-maximal effect
# [6] = target: Catechol O-methyltransferase (Homo sapiens) (UniProt P21964); experiment: Confirmatory Screen for Target Class Profiling of Small Molecule Inhibitors of Methyltransferases (AID 1745852; calls by dose curve; also: potency is read from the fitted curve at half-maximal effect); settings: MTase-Glo luminescence, SAH detection, recombinant enzyme, stronger effect = lower value; measured here: COMT max response unless noted
# Sequence of Catechol O-methyltransferase (Homo sapiens) (P21964 whole entry, looked up): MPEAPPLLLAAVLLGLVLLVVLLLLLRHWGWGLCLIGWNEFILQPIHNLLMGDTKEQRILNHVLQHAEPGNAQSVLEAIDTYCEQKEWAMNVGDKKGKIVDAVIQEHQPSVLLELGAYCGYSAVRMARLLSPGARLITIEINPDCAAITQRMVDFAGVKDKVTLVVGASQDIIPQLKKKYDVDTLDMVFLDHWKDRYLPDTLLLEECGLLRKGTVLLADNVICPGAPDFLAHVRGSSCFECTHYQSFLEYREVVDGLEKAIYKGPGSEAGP
# [7] = target: Guanidinoacetate N-methyltransferase (Homo sapiens) (UniProt Q14353); experiment: as above; settings: MTase-Glo luminescence, SAH detection, recombinant enzyme; activity change, negative = inhibition: at 57.3 µM (top of the series)
# [8] = target: Nicotinamide N-methyltransferase (Homo sapiens) (UniProt P40261); experiment: as above; settings: MTase-Glo luminescence, SAH detection, recombinant enzyme, stronger effect = lower value; measured here: NNMT max response unless noted
# Sequence of Nicotinamide N-methyltransferase (Homo sapiens) (P40261 whole entry, looked up): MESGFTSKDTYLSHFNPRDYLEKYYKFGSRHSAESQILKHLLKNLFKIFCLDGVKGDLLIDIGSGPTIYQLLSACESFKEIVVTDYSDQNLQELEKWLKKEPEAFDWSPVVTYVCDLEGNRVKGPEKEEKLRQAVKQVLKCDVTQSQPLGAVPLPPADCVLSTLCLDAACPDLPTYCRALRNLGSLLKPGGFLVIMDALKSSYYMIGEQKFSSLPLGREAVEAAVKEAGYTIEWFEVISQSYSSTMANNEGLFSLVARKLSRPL
# [9] = target: Phenylethanolamine N-methyltransferase (Homo sapiens) (UniProt P11086); experiment: as above; settings: MTase-Glo luminescence, SAH detection, recombinant enzyme, stronger effect = lower value; measured here: PNMT max response unless noted
# Sequence of Phenylethanolamine N-methyltransferase (Homo sapiens) (P11086 whole entry, looked up): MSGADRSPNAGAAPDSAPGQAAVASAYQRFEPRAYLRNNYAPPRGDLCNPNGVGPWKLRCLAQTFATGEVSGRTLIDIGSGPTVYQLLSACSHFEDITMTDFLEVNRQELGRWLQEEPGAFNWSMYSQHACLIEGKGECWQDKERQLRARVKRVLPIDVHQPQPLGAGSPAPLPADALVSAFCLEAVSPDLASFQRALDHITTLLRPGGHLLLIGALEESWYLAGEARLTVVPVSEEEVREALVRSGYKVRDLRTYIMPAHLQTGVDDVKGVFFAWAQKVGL
# [10] = target: Rap guanine nucleotide exchange factor 3 (Homo sapiens) (UniProt O95398); experiment: Confirmatory qHTS for antagonist of cAMP-regulated guanine nucleotide exchange factor 3 (EPAC1) (AID 1645880); also: nearly all actives have a fitted effect of over 55% in size
# Sequence of Rap guanine nucleotide exchange factor 3 (Homo sapiens) (O95398 whole entry, looked up): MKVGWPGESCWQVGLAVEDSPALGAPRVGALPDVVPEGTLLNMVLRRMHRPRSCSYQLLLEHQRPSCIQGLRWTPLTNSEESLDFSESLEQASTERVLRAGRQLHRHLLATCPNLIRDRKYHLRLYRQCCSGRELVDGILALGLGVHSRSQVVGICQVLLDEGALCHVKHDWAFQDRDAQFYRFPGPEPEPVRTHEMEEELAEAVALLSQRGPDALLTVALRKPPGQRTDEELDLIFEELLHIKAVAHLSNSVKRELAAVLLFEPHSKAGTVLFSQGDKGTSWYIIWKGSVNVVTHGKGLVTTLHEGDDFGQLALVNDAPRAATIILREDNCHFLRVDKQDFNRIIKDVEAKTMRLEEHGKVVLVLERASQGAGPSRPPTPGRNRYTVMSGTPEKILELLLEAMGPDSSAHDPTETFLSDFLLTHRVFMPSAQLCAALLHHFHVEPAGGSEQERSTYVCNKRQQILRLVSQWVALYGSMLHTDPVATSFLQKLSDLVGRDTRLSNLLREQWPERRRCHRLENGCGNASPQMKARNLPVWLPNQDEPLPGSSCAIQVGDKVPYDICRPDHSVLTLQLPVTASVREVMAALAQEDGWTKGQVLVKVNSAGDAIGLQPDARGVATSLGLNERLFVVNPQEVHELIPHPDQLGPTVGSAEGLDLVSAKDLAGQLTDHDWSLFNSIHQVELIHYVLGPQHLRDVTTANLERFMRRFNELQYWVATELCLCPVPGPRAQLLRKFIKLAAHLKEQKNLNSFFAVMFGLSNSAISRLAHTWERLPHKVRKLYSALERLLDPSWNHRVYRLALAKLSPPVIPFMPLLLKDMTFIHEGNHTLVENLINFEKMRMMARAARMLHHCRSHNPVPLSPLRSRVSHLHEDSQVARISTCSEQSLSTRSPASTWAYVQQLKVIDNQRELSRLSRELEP
# Method in brief: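 Nucleotide exchange uses 100 nM EPAC1, 250 nM RAP1B-BODIPY-GDP and 50 uM GDP, with compounds in a concentration-titration series. After 5 min at room temperature, fluorescence (480 nm ex/540 nm em) is read every 5 min for 30 min. Data are normalized to control ATA and DMSO.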
# [11] = target: Rap guanine nucleotide exchange factor 3 (Homo sapiens) (UniProt O95398); experiment: Confirmatory qHTS for agonist of cAMP-regulated guanine nucleotide exchange factor 3 (EPAC1) (AID 1645881);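 also: EPAC1 catalysed release of BODIPY-GDP from Rap1B seen as fluorescence loss; nearly all actives have a fitted effect of over 75% in size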
# [12] = target: Rap guanine nucleotide exchange factor 4 (Homo sapiens) (UniProt Q8WZA2); experiment: Confirmatory qHTS for agonist of cAMP-regulated guanine nucleotide exchange factor 4 (EPAC2) (AID 1645884);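 also: nucleotide exchange releases bodipy-GDP from Rap1 and this lowers its fluorescence; nearly all actives have a fitted effect of over 65% in size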
# Sequence of Rap guanine nucleotide exchange factor 4 (Homo sapiens) (Q8WZA2 whole entry, looked up): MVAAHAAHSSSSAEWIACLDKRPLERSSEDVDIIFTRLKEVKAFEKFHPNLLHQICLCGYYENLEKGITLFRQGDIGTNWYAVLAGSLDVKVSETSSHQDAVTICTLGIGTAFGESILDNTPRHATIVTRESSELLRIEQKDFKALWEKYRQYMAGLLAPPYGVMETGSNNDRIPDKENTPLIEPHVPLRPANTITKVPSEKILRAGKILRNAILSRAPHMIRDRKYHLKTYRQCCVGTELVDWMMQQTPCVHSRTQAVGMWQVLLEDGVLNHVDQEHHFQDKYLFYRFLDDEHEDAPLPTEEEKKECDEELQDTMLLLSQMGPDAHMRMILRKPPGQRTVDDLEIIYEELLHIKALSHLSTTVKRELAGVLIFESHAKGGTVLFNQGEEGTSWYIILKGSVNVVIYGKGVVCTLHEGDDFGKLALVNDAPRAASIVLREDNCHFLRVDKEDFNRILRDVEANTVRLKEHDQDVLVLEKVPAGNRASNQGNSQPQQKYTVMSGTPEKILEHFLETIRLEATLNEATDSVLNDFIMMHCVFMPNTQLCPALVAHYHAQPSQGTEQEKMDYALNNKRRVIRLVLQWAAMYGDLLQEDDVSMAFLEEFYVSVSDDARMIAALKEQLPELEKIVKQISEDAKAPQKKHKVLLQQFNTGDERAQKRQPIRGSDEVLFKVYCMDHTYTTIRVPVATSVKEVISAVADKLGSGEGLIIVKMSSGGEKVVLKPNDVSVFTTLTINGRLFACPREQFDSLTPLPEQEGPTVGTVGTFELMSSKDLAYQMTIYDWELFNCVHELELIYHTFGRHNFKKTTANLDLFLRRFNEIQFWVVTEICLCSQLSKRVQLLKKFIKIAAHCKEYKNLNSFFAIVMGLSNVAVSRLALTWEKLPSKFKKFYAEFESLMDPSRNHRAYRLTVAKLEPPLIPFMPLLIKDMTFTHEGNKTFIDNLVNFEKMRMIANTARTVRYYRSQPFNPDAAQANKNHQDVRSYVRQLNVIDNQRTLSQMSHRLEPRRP
# [13] = target: Rap guanine nucleotide exchange factor 4 (Homo sapiens) (UniProt Q8WZA2); experiment: Confirmatory qHTS for antagonist of cAMP-regulated guanine nucleotide exchange factor 4 (EPAC2) (AID 1645885); also: potency is read from the fitted curve at half-maximal effect; nearly all actives have a fitted effect of over 25% in size
compound,measurement,setting,value
COc1ccc2cc([C@H](C)C(=O)O)ccc2c1,outcome,[1],inactive
same,Potency,[2],inactive
O=c1c(O)c(-c2cc(O)c(O)c(O)c2)oc2cc(O)cc(O)c12,Potency,[3],18.6 µM (active)
same,outcome,[4],inactive
Cc1cccc(-c2[nH]ncc2-c2ccc3ncccc3n2)n1,outcome,[4],inactive
CN(C)[C@@H](CCOc1cccc2ccccc12)c1ccccc1,Potency,[5],23.7 µM (active)
Nc1nc(N)c(N=O)c(OCC2CCCCC2)n1,Potency,[3],7.31 µM (active) and 4.68 µM (active)
same,Potency,[5],6.51 µM (active)
same,outcome,[4],inactive
Cc1nc(Nc2ncc(C(=O)Nc3c(C)cccc3Cl)s2)cc(N2CCN(CCO)CC2)n1,Potency,[3],0.7 nM (active) and 12.9 nM (active) and 20.9 nM (active)
same,activity,[6],-54.8%
same,Potency,[7],30.4 µM (active)
same,activity,[8],-33%
same,activity,[9],-52.6%
same,outcome,[1],inactive
O=c1c(O)c(-c2ccc(O)cc2O)oc2cc(O)cc(O)c12,outcome,[4],inactive
COC(=O)N[C@H](C(=O)N[C@@H](Cc1ccccc1)[C@@H](O)CN(Cc1ccc(-c2ccccn2)cc1)NC(=O)[C@@H](NC(=O)OC)C(C)(C)C)C(C)(C)C,outcome,[1],inactive
Cc1cccc(C#Cc2ccccc2)n1,outcome,[4],inactive
Clc1ccc2c(N3CCN(CCCN4CCN(c5ccnc6cc(Cl)ccc56)CC4)CC3)ccnc2c1,Potency,[3],inactive
same,Potency,[5],inactive
same,outcome,[4],inactive
C[C@@H](N)C1CCC(C(=O)Nc2ccncc2)CC1 (some centres undefined),Potency,[3],inactive
same,Potency,[5],inactive
same,outcome,[4],inactive
CN(C)C(=O)[C@H](O)[C@H](Cc1ccccc1)NC(=O)c1cc2cc(Cl)ccc2[nH]1,outcome,[4],inactive
Cc1c(OCC(F)(F)F)ccnc1CS(=O)c1nc2ccccc2[nH]1 (centres undefined),activity,[6],13%
same,"activity change, negative = inhibition",[7],6.68%
same,activity,[8],8.13%
same,activity,[9],10%
O=C(O)c1cccnc1Nc1cccc(C(F)(F)F)c1,Potency,[5],inactive
same,outcome,[4],inactive
Oc1ccc2ccccc2c1SSc1c(O)ccc2ccccc12,Potency,[3],23.5 µM (active) and 16.4 µM (active)
same,activity,[6],22.1%
same,"activity change, negative = inhibition",[7],-0.328%
same,activity,[8],-8.59%
same,activity,[9],2.32%
same,outcome,[4],inactive
CC1(C)C(=O)N(CCN2CCC(C(=O)c3ccc(F)cc3)CC2)c2ccccc21,outcome,[4],inactive
O=C(CCc1ccc(O)cc1)c1c(O)cc(O)cc1O,Potency,[3],inactive
same,outcome,[4],inactive
C[C@H](Cn1cnc2c(N)ncnc21)OCP(=O)(O)O,outcome,[1],inactive
O=C(c1ccccc1)c1ccc2n1CCC2C(=O)O (centres undefined),Potency,[3],inactive
same,Potency,[5],inactive
same,outcome,[4],inactive
COc1ccccc1N1CCN(CCN(C(=O)C2CCCCC2)c2ccccn2)CC1,Potency,[3],inactive
same,Potency,[5],inactive
same,outcome,[4],inactive
C[C@@H](c1ncncc1F)[C@](O)(Cn1cncn1)c1ccc(F)cc1F,outcome,[4],inactive
CCOC(=O)C1=C(O)C(=O)N(Cc2ccccc2)C1,Potency,[3],inactive
same,Potency,[5],inactive
same,outcome,[4],inactive
COC(=O)C1=C(C)NC(C)=C(C(=O)OC(C)C)C1c1cccc2nonc12 (centres undefined),Potency,[10],inactive
same,outcome,[11],inactive
same,outcome,[12],inactive
same,Potency,[13],44.1 µM (active)
CC(=O)N1CCN(c2ccc(OC[C@H]3CO[C@](Cn4ccnc4)(c4ccc(Cl)cc4Cl)O3)cc2)CC1,Potency,[10],inactive
same,outcome,[11],inactive
same,outcome,[12],inactive
same,Potency,[13],49.4 µM (active)
same,outcome,[4],inactive
NCCCCNCCCN,Potency,[5],6.61 µM (active)
same,outcome,[4],inactive
O=C1c2c(O)cc(O)cc2OC(c2ccc(O)c(O)c2)C1O (centres undefined),outcome,[4],inactive
O=c1ccc2ccc(O)c(O)c2o1,activity,[6],197%
same,"activity change, negative = inhibition",[7],2.41%
same,activity,[8],-4.08%
same,activity,[9],2.42%
same,outcome,[4],inactive
CCN(CC)CCOc1ccc(Cc2ccccc2)cc1,Potency,[5],29.9 µM (active)
